Laboratory results: PubChem BioAssay (NCATS)
Results filed as inconclusive are left out. Active and inactive are the calls of the source. Calls come from the whole dose curve; as a rule, active = well fitted inhibition curve with a large enough effect; inconclusive = small, poorly fitted or top-dose-only effect; inactive = flat fitted curve, though single readings scatter.

Tests used:
Assay in all cases: qHTS profiling for inhibitors of Plasmodium falciparum proliferation (AID 504749); note: nearly all actives have a fitted effect of over 60% in size
Settings in all cases: P. falciparum in erythrocytes, SYBR Green DNA, 72 h; series mostly up to 28.7 µM
CP185 = test system: CP185
Outline: (§1)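 P. falciparum-infected erythrocytes (0.3% parasitemia, 2.5% hematocrit) incubated with compound 72 h at 37 C, 5% CO2. Parasite DNA detected by SYBR Green after lysis, overnight at room temperature; normalised to 0.29 uM artemisinin and DMSO.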

CP191 = test system: CP191
Outline: as §1

CP192 = test system: CP192
Outline: as §1

CP194 = test system: CP194
Outline: as §1

CP201 = test system: CP201
Outline: as §1

CP211 = test system: CP211
Outline: as §1

CP215 = test system: CP215
Outline: as §1

CP217 = test system: CP217
Outline: as §1

CP237 = test system: CP237
Outline: as §1

CP203 = test system: CP203
Outline: as §1

Measured: Potency
Potency is the fitted concentration of half-maximal effect.

Nc1nc(N)c2nc(-c3ccccc3)c(N)nc2n1
not listed: CP203
inactive: all other assays above

CCN(Cc1ccncc1)C(=O)C(CO)c1ccccc1 (stereo not drawn)
not listed: CP203
inactive: all other assays above

O=C(CCNNC(=O)c1ccncc1)NCc1ccccc1
not listed: CP203
inactive: all other assays above

CC(=O)[C@@]1(O)CC[C@H]2[C@@H]3CCC4=CC(=O)CC[C@]4(C)[C@H]3CC[C@@]21C
not listed: CP203
inactive: all other assays above

CN1CCN(C2=Nc3ccccc3Oc3ccc(Cl)cc32)CC1
not listed: CP203
inactive: all other assays above

CCOC(=O)c1cnc2c(cnn2CC)c1NN=C(C)C
not listed: CP203
inactive: all other assays above

OC(CCN1CCCCC1)(c1ccccc1)C1CCCCC1 (stereo not drawn)
not listed: CP194
inactive: all other assays above

CN=C(NC#N)NCCSCc1nc[nH]c1C
not listed: CP203
inactive: all other assays above

CCn1cc(C(=O)O)c(=O)c2cc3c(cc21)OCO3
not listed: CP203
inactive: all other assays above

NC(=O)N1c2ccccc2C=Cc2ccccc21
not listed: CP211 | CP203
inactive: all other assays above

CCCOc1ccccc1-c1nc2n[nH]nc2c(=O)[nH]1
not listed: CP203
inactive: all other assays above

CCN1CCc2nc(N)oc2CC1
not listed: CP203
inactive: all other assays above

COC(=O)[C@H]1[C@H]2C[C@@H]3c4[nH]c5cc(OC)ccc5c4CCN3C[C@H]2C[C@@H](OC(=O)c2cc(OC)c(OC)c(OC)c2)[C@@H]1OC
active: CP185 7.94 µM | CP191 8.91 µM | CP192 13.5 µM | CP194 9.53 µM | CP201 12 µM | CP211 6.75 µM | CP215 9.53 µM | CP217 11.2 µM | CP237 11.2 µM

O=C(O)CCCCCCCC(=O)O
not listed: CP203
inactive: all other assays above

CN(C)CCOC(=O)COc1ccc(Cl)cc1
not listed: CP194 | CP237 | CP203
inactive: all other assays above

OCCN1CCN(CCCN2c3ccccc3C=Cc3ccccc32)CC1
active: CP185 12.6 µM | CP191 4.47 µM | CP192 10.7 µM | CP194 7.57 µM | CP203 6.75 µM | CP211 12 µM | CP215 8.49 µM | CP217 7.08 µM | CP237 5.01 µM

C#CCN(C)CCCOc1ccc(Cl)cc1Cl
not listed: CP203
inactive: all other assays above

CCCCCN(CCCCC)C(=O)C(CCC(=O)O)NC(=O)c1ccc(Cl)c(Cl)c1 (stereo not drawn)
not listed: CP203
inactive: all other assays above

C[N+](C)(C)CCCCCCCCCC[N+](C)(C)C
active: CP185 4.47 µM | CP191 3.55 µM | CP192 1.9 µM | CP194 2.13 µM | CP201 3.38 µM | CP211 1.69 µM | CP215 4.26 µM | CP217 3.55 µM | CP237 3.16 µM

NS(=O)(=O)c1cc2c(cc1Cl)NC(C1CC3C=CC1C3)NS2(=O)=O (stereo not drawn)
not listed: CP203
inactive: all other assays above

Cc1ccc(=O)n(-c2ccccc2)c1
not listed: CP203
inactive: all other assays above

CN(C)C(=O)Oc1cccc([N+](C)(C)C)c1
not listed: CP215 | CP203
inactive: all other assays above

Nc1ncn([C@@H]2O[C@H](CO)[C@@H](O)[C@H]2O)c(=O)n1
not listed: CP203
inactive: all other assays above
